# Screens deposited in PubChem BioAssay by National Center for Advancing Translational Sciences (NCATS).
# A549 tox-1: Nrf2 qHTS screen for inhibitors: counterscreen for cytotoxicity; A549 ARE-Fluc cells, CellTiter-Fluor viability, 18-24 h; Potency, µM (titrated, usually from 46 µM), for inactives: at the top dose activity change, negative = cytotoxicity, usual class: inhibitors; 0.16% of 390,000 active; also: % is scaled to controls: 0 for no effect and ±100 for the full control effect
#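 A549 ARE_Fluc cells in 5% FBS OPTI-MEM were exposed to compounds in concentration-response for 18-24 h at 37 deg C. Viability was read by CellTiter-Fluor fluorescence (Ex 405/Em 525) after 30 min, before the luciferase read.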
# Nrf2 block: Nrf2 qHTS screen for inhibitors | A549 ARE-Fluc reporter, luciferase luminescence, 18-24 h | Potency, µM (titrated, usually from 46 µM), without a hit: top-dose activity change, negative = inhibition, most hits filed as inhibitors | 2.1% of 360,000 active | AID 504444, 2011; also: % is scaled to controls: 0 for no effect and ±100 for the full control effect; nearly all actives have a fitted effect of over 60% in size
#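 Nrf2 function is reported as luminescence of an ARE-controlled luciferase in A549 cells. Compounds were tested at several concentrations, and a CellTiter-Fluor read on the same wells flagged cytotoxicity.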
# Pin1 inh: qHTS Assay to Find Inhibitors of Pin1; AID 504891, 2011; Peptidyl-prolyl cis-trans isomerase NIMA-interacting 1 (Homo sapiens), Q13526; Pin1 FP peptide displacement, HiFluor488, 10 min; Potency, µM (series often up to 115 µM), for the others: at the highest dose activity, negative = inhibition, hits mostly inhibitors; 0.009% of 390,000 active; active = well fitted inhibition curve with a large enough effect in the polarisation, with a control signal flat, not every such curve was filed as active; inconclusive = small, poorly fitted or top-dose-only effect, or effect the other way, or a change in a side signal; inactive = no such curve, though single readings can be large or run the other way; the % refers to the polarisation; also: % is scaled to controls: 0 for no effect and ±100 for the full control effect
# Target sequence (Q13526 whole entry, looked up): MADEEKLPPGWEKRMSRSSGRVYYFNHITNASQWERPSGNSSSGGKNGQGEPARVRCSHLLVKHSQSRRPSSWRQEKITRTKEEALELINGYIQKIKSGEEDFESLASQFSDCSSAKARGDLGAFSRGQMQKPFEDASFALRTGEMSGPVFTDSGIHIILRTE
# Nrf2 activator: qHTS of Nrf2 Activators; AREc32 ARE-luciferase reporter (MCF7-derived line), luminescence, 24 h; Potency, µM (highest dose often 46.1 µM), for the others: at the highest dose activation, actives largely listed as activators; 0.31% of 410,000 active; also: % of control where 0% means no effect; nearly all actives have a fitted effect of over 65% in size
#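 Nrf2 activation is followed as ARE-luciferase induction in the AREc32 line after one day of compound treatment; luminescence is read with Steady-Glo.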
# FLuc enzyme inh: Nrf2 qHTS screen for inhibitors: Purified Fluc Biochemical Counterscreen for Hit Validation. purified firefly luciferase, luminescence inhibition. AID 720522, 2013. 4% of 1,400 active. Potency, µM (highest dose often 57.5 µM), inactives show top-dose activity change, negative = inhibition, usual class: inhibitors. shares compounds with Nrf2 block; also: % is scaled to controls: 0 for no effect and ±100 for the full control effect; nearly all actives have a fitted effect of over 65% in size
# Target sequence (P08659 whole entry, looked up): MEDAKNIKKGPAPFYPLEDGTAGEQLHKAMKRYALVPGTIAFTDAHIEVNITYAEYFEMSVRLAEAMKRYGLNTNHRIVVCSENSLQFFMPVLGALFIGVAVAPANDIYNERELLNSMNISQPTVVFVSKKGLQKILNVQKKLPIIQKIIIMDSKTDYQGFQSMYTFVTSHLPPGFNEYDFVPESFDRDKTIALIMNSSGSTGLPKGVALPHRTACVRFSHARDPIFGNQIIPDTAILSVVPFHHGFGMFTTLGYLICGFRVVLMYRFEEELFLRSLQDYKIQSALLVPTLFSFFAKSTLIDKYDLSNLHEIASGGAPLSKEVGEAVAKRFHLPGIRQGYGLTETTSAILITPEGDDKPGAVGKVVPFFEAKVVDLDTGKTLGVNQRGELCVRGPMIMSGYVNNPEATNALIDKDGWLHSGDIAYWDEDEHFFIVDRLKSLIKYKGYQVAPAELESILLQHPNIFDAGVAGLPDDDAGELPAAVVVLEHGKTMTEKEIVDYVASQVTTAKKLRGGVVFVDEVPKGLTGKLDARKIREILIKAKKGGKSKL
# A549 tox-2: Nrf2 qHTS screen for inhibitors: A549 ARE-Fluc Cytotoxicity Counterscreen for Hit Validation. shares compounds with Nrf2 block. A549 ARE-Fluc cells, cytotoxicity counterscreen. Potency, µM (doses to about 46.1 µM), inactives show at the top dose activity change, negative = cytotoxicity, hits mostly inhibitors. 2% of 1,400 active. AID 720523, 2013;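 also: cells exposed to compounds for 18 to 24 hours; % is scaled to controls: 0 for no effect and ±100 for the full control effect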
# ARE-Fluc inh: Nrf2 qHTS screen for inhibitors: Nrf2 A549 ARE-Fluc Confirmation Assay for Hit Validation. shares compounds with Nrf2 block. A549 ARE-firefly luciferase reporter, luminescence. Potency, µM (top dose mostly 46.1 µM), without a hit: top-dose activity change, negative = inhibition, actives largely listed as inhibitors. 74% of 1,400 active; also: % is scaled to controls: 0 for no effect and ±100 for the full control effect; nearly all actives have a fitted effect of over 65% in size
# An asterisk follows results filed as active; ? = inconclusive; nt = no result given; [ ] = dose if it differs, or a comment. This is a sample that favours compounds with a hit; in the whole collection about 2.2% have one here. Unless noted, calls follow the shape of the dose curve; as a rule, active = well fitted curve in the direction sought with a large enough effect; inconclusive = small, poorly fitted or top-dose-only effect, or another doubt; inactive = no such curve, though single readings can be large; an effect the other way counts as inactive or inconclusive. Potency is read from the fitted curve at half-maximal effect.
SMILES,A549 tox-1,Nrf2 block,Pin1 inh,Nrf2 activator,FLuc enzyme inh,A549 tox-2,ARE-Fluc inh
C/C=C1\COC(C(=O)NCCN2CCOCC2)(C(F)(F)F)C=C1C=C(C)C (stereo not drawn),-15%,?,4%,nt,nt,nt,nt
Cc1ccc(C(=O)Nc2ccc(C)c(S(=O)(=O)Nc3ccccc3Cl)c2)s1,1%,?,6%,3%,nt,nt,nt
CC1(C)N=C(N)N=C(N)N1CCCCc1ccccc1,-3%,0.82µM*,-1%,-1%,3%,-5%,1.2µM*
CCOc1ccc(N2C(=O)c3n[nH]c(-c4cccs4)c3C2c2cccc(F)c2)cc1 (stereo not drawn),-22%,?,10%,-3%,nt,nt,nt
C[C@]12C=CC(=O)C=C1CC[C@@H]1C2[C@@H](O)C[C@@]2(C)C1CC[C@]2(O)C(=O)COC(=O)CCC(=O)O (stereo partly drawn),-2%,0.13µM*,7%,3%,-3%,0%,?
COc1ccc(-c2nc3n(n2)C(c2ccccc2OC)C(C(=O)Nc2cccnc2)=C(C)N3)cc1 (stereo not drawn),-1%,-8%,0%,-1%,nt,nt,nt
Cc1nn(C)c(C)c1CN(Cc1nc(CCC(C)C)no1)C(C)C,-9%,1.3µM*,-1%,0%,-2%,-2%,?
COc1ccc(NC(NC(=O)c2ccc(OC)cc2)C(Cl)(Cl)Cl)cc1 (stereo not drawn),-15%,?,-1%,1%,nt,nt,nt
Cc1cc2c(SCC(=O)NC3CCCCC3)ncnc2s1,-16%,?,0%,0%,nt,nt,nt
CC1CN(S(=O)(=O)c2cc(C(=O)NCCC3=CCCCC3)ccc2Cl)CC(C)O1 (stereo not drawn),-19%,8.2µM*,-12%,3%,?,-15%,5.8µM*
O=C(c1ccc(S(=O)(=O)Nc2ccc(F)cc2)cc1)N1CCN(c2ccccn2)CC1,?,2.9µM*,11%,2%,-1%,-5%,15µM*
CCN(CC)S(=O)(=O)c1cc(NC(=O)C(=O)c2c(-c3ccccc3)cc3ccccn23)ccc1C,nt,5.2µM*,5%,2%,2%,-11%,?
COc1cc(CCC(=O)NCc2ccc3c(c2)CCN3C(=O)c2ccc(F)cc2)cc(OC)c1OC,-2%,nt,4%,0%,nt,nt,nt
COc1ccc2c(C(=O)NCc3ccc4c(c3)OCO4)c(-c3ccc(S(C)(=O)=O)cc3)sc2c1,?,7.3µM*,1%,0%,-2%,?,16µM*
CC(=O)Nc1cccc(NC(=O)c2ccco2)c1,-4%,3%,-8%,9%,nt,nt,nt
CC(Oc1ccc(Br)cc1)C(=O)Nc1ccncc1 (stereo not drawn),-7%,8.2µM*,0%,0%,0%,8%,nt
COc1ccc(-c2noc(N3CCN(c4ccc(Cl)cc4)CC3)n2)cc1OC,1%,?,?,0%,nt,nt,nt
CC1(C)OC2CC3C4CC(F)C5=CC(=O)C=CC5(C)C4(F)C(O)CC3(C)C2(C(=O)CO)O1 (stereo not drawn),-11%,?,-4%,1%,nt,nt,nt
COc1ccc(CCNc2ncnc3c2oc2ccccc23)cc1OC,-8%,5.2µM*,0%,3%,-19%,-13%,4.1µM*
CC(=O)c1ccc(S(=O)(=O)N2CCN(CCOc3ccc(Br)cc3)CC2)cc1,?,4.1µM*,?,1%,0%,-8%,5.8µM*
CN(CC(=O)Nc1ccccc1Br)c1ncnc2sccc12,-8%,9.2µM*,0%,0%,4%,1%,?
CC(CCCC(C)(C)O)NC(=O)c1cc(COc2ccc3ncccc3c2)on1 (stereo not drawn),?,5.2µM*,1%,3%,-11%,-4%,6.5µM*
COc1ccc(CCNC(=O)c2ccc(Cl)c(S(=O)(=O)N3CCCCCC3)c2)cc1,-13%,8.2µM*,4%,-1%,0%,-10%,8.2µM*
Cc1ccnc(OC(C(=O)O)C(OCCc2ccccc2)(c2ccccc2)c2ccccc2)n1 (stereo not drawn),-25%,?,-8%,0%,nt,nt,nt
CN(C)c1ccc(CNC(=O)C2CCN(C(=O)c3ccc(-n4ccc5ccccc54)s3)CC2)cc1,-17%,0%,38%,7%,nt,nt,nt
SMILES,A549 tox-1,Nrf2 block,Pin1 inh,Nrf2 activator,FLuc enzyme inh,A549 tox-2,ARE-Fluc inh
c1ccc(-c2nnc3ccc(N4CCCC4)nn23)cc1,5%,?,6%,1%,nt,nt,nt
O=[N+]([O-])c1ccc2ncnc(N3CCN(Cc4ccc5c(c4)OCO5)CC3)c2c1,-20%,8.2µM*,-7%,-1%,-2%,-11%,16µM*
COc1cc(C(=O)Nc2sc3c(c2C(=O)O)CCC(C)C3)cc(OC)c1OC (stereo not drawn),-11%,5.2µM*,0%,0%,-18%,-20%,7.3µM*
CC(C)(C)OC(=O)NC(Cc1ccccc1)C(=O)NC1COC2CC(n3ccc(=O)[nH]c3=O)OC12 (stereo not drawn),-3%,19%,-4%,nt,nt,nt,nt
Cc1cccc(N=Nc2ccc(O)c3ncccc23)c1,-27%,?,-1%,?,nt,nt,nt
Cn1c(N)c(C(=O)CSc2nn(-c3ccccc3)c(=S)s2)c(=O)n(C)c1=O,-16%,7.3µM*,1%,0%,-10%,-12%,9.2µM*
O=C(CNC(=O)c1ccncc1)OC(C(=O)Nc1cc(C(F)(F)F)ccc1Cl)c1ccccc1 (stereo not drawn),16%,?,?,nt,nt,nt,nt
CC(=O)[C@H]1CC[C@H]2[C@@H]3C[C@H](C)C4=CC(=O)CC[C@]4(C)[C@H]3[C@@H](O)C[C@]12C,0%,0.058µM*,-1%,0%,0%,-4%,0.15µM*
CCN(CC)C(=O)c1oc2ccc(S(=O)(=O)N3CC(C)CC(C)C3)cc2c1C (stereo not drawn),0%,8.2µM*,-1%,0%,0%,-6%,8.2µM*
C[C@H](NC(N)=O)C(=O)N1CCN(S(=O)(=O)c2ccc3ccccc3c2)CC1,1%,6%,0%,0%,nt,nt,nt
C[C@]12C[C@H](O)[C@H]3[C@@H](CCC4=CC(=O)CC[C@@]43C)[C@@H]1CC[C@@H]2C(=O)CO,-8%,0.41µM*,-1%,3%,2%,-5%,1.3µM*
CC(=O)O[C@@H]1[C@@H](O)CN[C@@H]1Cc1ccccc1,?,0.23µM*,-13%,nt,3%,?,0.33µM*
COc1ccc(CNc2ncnc3c2[nH]c2ccccc23)cc1,-19%,4.6µM*,0%,8%,?,-20%,5.2µM*
CC1(C)CC(N2CCCCC2)=CC(=[N+]2CCCCC2)C1,-21%,2.3µM*,-3%,0%,2%,-13%,9.2µM*
